Reference: article PMC7819943, “Rice protein-binding microarrays: a tool to detect cis-acting elements near promoter regions in rice”
Whole data set: some 39,000 sequences, median “fluorescence intensity (a.u.)” near 4,300, cut for the highest 2% near 39,000. The sample holds the highest values, similar sequences and a random draw of the others, so the mix is not that of the screen.

Target: T1, OsSMF1 (Oryza sativa, UniProt Q6ZLB0 1-436)
T1 sequence: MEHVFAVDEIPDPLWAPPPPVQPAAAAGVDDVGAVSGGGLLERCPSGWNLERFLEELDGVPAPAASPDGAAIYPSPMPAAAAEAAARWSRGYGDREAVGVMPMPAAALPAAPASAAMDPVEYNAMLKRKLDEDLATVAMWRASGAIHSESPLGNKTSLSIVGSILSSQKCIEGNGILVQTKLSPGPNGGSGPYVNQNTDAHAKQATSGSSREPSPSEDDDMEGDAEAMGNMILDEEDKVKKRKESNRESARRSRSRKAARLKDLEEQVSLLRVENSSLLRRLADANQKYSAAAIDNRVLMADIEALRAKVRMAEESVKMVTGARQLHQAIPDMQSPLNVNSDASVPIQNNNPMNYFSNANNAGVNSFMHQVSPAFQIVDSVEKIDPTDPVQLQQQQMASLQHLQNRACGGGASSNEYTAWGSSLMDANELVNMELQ
Test: protein-binding microarray (RPBM); PBS, 2% BSA, 51.3 ng/ul salmon testes DNA, 50 uM zinc acetate, 200 nM TF, 25 C, 1 h; high values mean tight binding
Conditions: protein: recombinant; tags: N-terminal polyhistidine and DsRed monomer fusion (pET32a); chain copies: 2; label: CyDye5-dUTP incorporated in the synthesized complementary strand; 3' TTTTT single-stranded linker to array surface; dsDNA, one strand shown
Procedure, shortened: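 Per-feature fluorescence intensity (arbitrary units), read on an Axon 4000B scanner, is the binding signal. Transcription factors carrying an N-terminal polyhistidine tag and DsRed fusion were expressed in E. coli BL21-CodonPlus and purified on Ni–NTA. A custom Agilent array, made double-stranded by primer extension with Cy5-dUTP and blocked with 2% BSA, was incubated with 200 nM protein in PBS, 2% BSA, salmon testes DNA and 50 µM zinc acetate at 25 °C for 1 h and then washed.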

| Sequence | binding signal |
| --- | --- |
| TCCTTCAAGAATCCTATACTTCTTAAATCAGGAACATAATCGGAGTCACCTAGTGCAG | 8910 fluorescence intensity (a.u.) |
| GGCTGACGGCTGGTGAGAAGCCACGTCAGCATTTAATTCCCGGAGTCACCTAGTGCAG | 13100 fluorescence intensity (a.u.) |
| ATTTCTACCTGACGAAGTGACGATGCACTAGCCAGCTACTCGGAGTCACCTAGTGCAG | 3900 fluorescence intensity (a.u.) |
| ATGTCGAAAGGCCTATATGGGCCAGATGATGTGTCCAGGGCGGAGTCACCTAGTGCAG | 34600 fluorescence intensity (a.u.) |
| CTAGCCACTGAAGCATGGGTCATGATACAGCAGTTAATATCGGAGTCACCTAGTGCAG | 3440 fluorescence intensity (a.u.) |
| GCTACATTTTCGTCGACGTACGTCAGTGACACATGAACTACGGAGTCACCTAGTGCAG | 4800 fluorescence intensity (a.u.) |
| AAAATGTCATGTAACTACGCCATTGGACCATAAATATTTTCGGAGTCACCTAGTGCAG | 13600 fluorescence intensity (a.u.) |
| AGTTCTACTTGAGTTATGTAATGAATCACAATGCCTTCATCGGAGTCACCTAGTGCAG | 53400 fluorescence intensity (a.u.) |
| ACGACGACGACGTCGACGTGTGAACCAGTCAACTGCCACGCGGAGTCACCTAGTGCAG | 8590 fluorescence intensity (a.u.) |
| TGGAGGCGACGTGGCGGTCGTTGACTCGTTGTGTGCTCGACGGAGTCACCTAGTGCAG | 7090 fluorescence intensity (a.u.) |
| GTATGGGTTCGAGGAGTGATGTGGTGATGGGCAAACCCATCGGAGTCACCTAGTGCAG | 3300 fluorescence intensity (a.u.) |
| GGGTCATTTGTCCCTTTCTGGAATGAAGTGCTTTGTAAAACGGAGTCACCTAGTGCAG | 33100 fluorescence intensity (a.u.) |
| GCTTGCTCGCCGGCGGTGTGGGAATGATGACTCCCAGCCCCGGAGTCACCTAGTGCAG | 4050 fluorescence intensity (a.u.) |
| GGCAGCCATTCCCACCGCGCCACACGCGCCACACGCCCCGCGGAGTCACCTAGTGCAG | 3240 fluorescence intensity (a.u.) |
| GGCACTATAGATGTTTGGTTTCGCTGACGTGGCATTCTAGCGGAGTCACCTAGTGCAG | 49000 fluorescence intensity (a.u.) |
| TTGGTAGGTTCGACCTACTAGATTGTTGTTGATAATATAACGGAGTCACCTAGTGCAG | 51700 fluorescence intensity (a.u.) |
| CATGTCGACATGTTCACAAGCGGTACCAAGAGTCAAGACACGGAGTCACCTAGTGCAG | 45800 fluorescence intensity (a.u.) |
| TTTTCATAAATGCTCCTTTGAAACAAATGATTTTACCCTACGGAGTCACCTAGTGCAG | 43000 fluorescence intensity (a.u.) |
| AACACGAAAATGAAAGGGAGGGGCTTTCCTTAGCGATTAACGGAGTCACCTAGTGCAG | 3830 fluorescence intensity (a.u.) |
| CATCGGACGGCCCATGTAGCCCAACTCCTCCGCTGCCACGCGGAGTCACCTAGTGCAG | 3410 fluorescence intensity (a.u.) |
| GCCATCCAACTATTTTCATGGATCAACATCATAGTAGTATCGGAGTCACCTAGTGCAG | 3140 fluorescence intensity (a.u.) |
| CCTAGCCCTCCTCCTACTCCTCTGCAATGGTAGATTGCGCCGGAGTCACCTAGTGCAG | 47700 fluorescence intensity (a.u.) |
| CTTCTAGCTGACACCTGTGCGCCGCCGCCTAATTTCAACTCGGAGTCACCTAGTGCAG | 3930 fluorescence intensity (a.u.) |
| TTTGTCCTACGTGGCGTACGCGTGGCAATCCAGTCATAATCGGAGTCACCTAGTGCAG | 20400 fluorescence intensity (a.u.) |
| ACAATTTTAATGAAATCGTACATTATACTATATATGTTTTCGGAGTCACCTAGTGCAG | 3150 fluorescence intensity (a.u.) |
| GGCAGCTTGGTGCGGGAGAGAGGCGGCGGCGAAGGGGAGACGGAGTCACCTAGTGCAG | 41900 fluorescence intensity (a.u.) |
| TTAATTAATTAACGTATGTACTCAGGAATTATATATAATACGGAGTCACCTAGTGCAG | 35600 fluorescence intensity (a.u.) |

| Sequence | binding signal |
| --- | --- |
| AGAGGGCGTGTACTCGTGACATCGTGTGTGTGCGTGTGCGCGGAGTCACCTAGTGCAG | 6670 fluorescence intensity (a.u.) |
| ATTTATATTTTAAAATATACTTTTATATGACACTAATTTTCGGAGTCACCTAGTGCAG | 3170 fluorescence intensity (a.u.) |
| CTTCACCGGCGGCGAGGAGCACGTCACCGGCGGCGAGCACCGGAGTCACCTAGTGCAG | 4120 fluorescence intensity (a.u.) |
| TGCTGAGTGAGTGATGAGTGTGCGAATGTGTGATCGATCGCGGAGTCACCTAGTGCAG | 3860 fluorescence intensity (a.u.) |
| GGGCTCCATAATAGAGTGCCACACTAGCATGTTACGATATCGGAGTCACCTAGTGCAG | 3510 fluorescence intensity (a.u.) |
| TTCGTGTGCCTAGGAAAATGGTATCCAAACCCCTCAAAATCGGAGTCACCTAGTGCAG | 4190 fluorescence intensity (a.u.) |
| CACAACTTTTGATTTCAGGACATATGTGTTCAGCTTTCCTCGGAGTCACCTAGTGCAG | 3370 fluorescence intensity (a.u.) |
| CAGTGCTAGGGAAGCGACCAATGATGGATAGTGGGAGGCACGGAGTCACCTAGTGCAG | 45600 fluorescence intensity (a.u.) |
| ATCTCTAAACACCAAATTTGACACCGATCCACGTGCACACCGGAGTCACCTAGTGCAG | 7210 fluorescence intensity (a.u.) |
| CATGGTGCGGGCCAGCTCAGCTGTGCACGTGGCATGCCACCGGAGTCACCTAGTGCAG | 17200 fluorescence intensity (a.u.) |
| GAGCCGAGACTGAGAGAGAGATCGGCGCCGGCTGTGAACGCGGAGTCACCTAGTGCAG | 48100 fluorescence intensity (a.u.) |
| CCACTGGACCATAACTGGGCCCAGCACACAGAAACAAATCCGGAGTCACCTAGTGCAG | 44700 fluorescence intensity (a.u.) |
| CAAGAATGTACTGAGTACGTCTCAATCCACGTGTTTGAGCCGGAGTCACCTAGTGCAG | 4960 fluorescence intensity (a.u.) |
| GCTGGCTGGATTGCCACGTGTATGTCACGTAGGATAAAACCGGAGTCACCTAGTGCAG | 14300 fluorescence intensity (a.u.) |
| GCATGCTCTCCGTGCCGTATGCGCTGTCGTAGGGCAGGTGCGGAGTCACCTAGTGCAG | 3760 fluorescence intensity (a.u.) |
| AGCTCGTGACGTTAATCTCCGTATAACCAAGCCATGTTGTCGGAGTCACCTAGTGCAG | 6620 fluorescence intensity (a.u.) |
| ATGAGAGATAAGTAGATGACACATTCACAGTTGCTATAGTCGGAGTCACCTAGTGCAG | 4040 fluorescence intensity (a.u.) |
| CTGCGGTTGCATTGCATGGAGATGGACCCTCAACCAGCTACGGAGTCACCTAGTGCAG | 3700 fluorescence intensity (a.u.) |
| TACCGTCCCTCAACTTTATGTCGAGTCTATATGACATACCCGGAGTCACCTAGTGCAG | 4220 fluorescence intensity (a.u.) |
| CACTCTTTATTTTATTATGACTTGATTCGTCATCAAATGTCGGAGTCACCTAGTGCAG | 3870 fluorescence intensity (a.u.) |
| GATGGCTATCTGCCCGGGCAAAGTGTACCCTTTTACTGTTCGGAGTCACCTAGTGCAG | 30800 fluorescence intensity (a.u.) |
| CTTCGTCTCCTCCTCCTCCACGTCATCCGCCTCCGCCTCCCGGAGTCACCTAGTGCAG | 26000 fluorescence intensity (a.u.) |
| CCACACACCATTGCCGCATCATCCACCACCGCCTCCTCAGCGGAGTCACCTAGTGCAG | 5210 fluorescence intensity (a.u.) |
| ACTACACCGTCGCAGCGCACCCACGTGACACGCAGCCACACGGAGTCACCTAGTGCAG | 4730 fluorescence intensity (a.u.) |
| ATAAATAGAATGCTGACTGGACTGCCACGCGTACGCCATGCGGAGTCACCTAGTGCAG | 22000 fluorescence intensity (a.u.) |
| AGGTAATGTATCATAAAACTATAGATTTAACACTAAATTTCGGAGTCACCTAGTGCAG | 53000 fluorescence intensity (a.u.) |
| TTATTAGCAACCACCGTCACATATAAATTAATATGTGCCGCGGAGTCACCTAGTGCAG | 3710 fluorescence intensity (a.u.) |
